Data reported in PubChem BioAssay (NCATS).
Values joined by “and” are separate entries in the source; they are usually repeats but may differ in a detail not shown here. Equal entries are not always repeated. Records with an inconclusive call do not appear. Active and inactive are the calls of the source. The call rests on the fitted dose curve; in most records, active means well fitted curve in the direction sought with a large enough effect; inconclusive means small, poorly fitted or top-dose-only effect, or another doubt; inactive means no such curve, though single readings can be large; an effect the other way counts as inactive or inconclusive.

Assays:
[1] = target: Cellular tumor antigen p53 (Homo sapiens) (UniProt P04637); experiment: Primary qHTS for small molecule compounds that upregulate eGFP-tagged delta133p53alpha (in N-terminal) cells. (AID 2060322); details: NCI-H358 eGFP-delta133p53alpha fluorescence, 24 h; activation: stronger effect = higher value;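 further: series mostly up to about 56 µM; 0% = DMSO vehicle and 100% = reference activator; nearly all actives have a fitted effect of over 75% in size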
Outline: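 NCI-H358 cells pre-induced 24 h with 10 ng/ml doxycycline to express N-terminal eGFP-delta133p53alpha, then dosed 24 h at 37C without doxycycline; fixed, Hoechst-stained, GFP intensity by laser scanning cytometry, normalized to DMSO (0%) and 57.5 uM 5-azacytidine (100%).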

[2] = target: Aldehyde dehydrogenase, mitochondrial (Homo sapiens) (UniProt P05091); experiment: qHTS for Inhibitors of the Aldehyde Dehydrogenase Family (ALDH2) Primary screen (AID 2061308);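 further: plate controls were vehicle for no effect and reference inhibitor for full effect; nearly all actives have a fitted effect of over 55% in size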
[3] = target: Retinaldehyde dehydrogenase 3 (Homo sapiens) (UniProt P47895); experiment: qHTS for Inhibitors of the Aldehyde Dehydrogenase Family (ALDH1A3) Primary screen (AID 2061315);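 further: plate controls were DMSO vehicle for no effect and reference inhibitor for full effect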

Chain of Cellular tumor antigen p53 (Homo sapiens) (P04637 whole entry, looked up): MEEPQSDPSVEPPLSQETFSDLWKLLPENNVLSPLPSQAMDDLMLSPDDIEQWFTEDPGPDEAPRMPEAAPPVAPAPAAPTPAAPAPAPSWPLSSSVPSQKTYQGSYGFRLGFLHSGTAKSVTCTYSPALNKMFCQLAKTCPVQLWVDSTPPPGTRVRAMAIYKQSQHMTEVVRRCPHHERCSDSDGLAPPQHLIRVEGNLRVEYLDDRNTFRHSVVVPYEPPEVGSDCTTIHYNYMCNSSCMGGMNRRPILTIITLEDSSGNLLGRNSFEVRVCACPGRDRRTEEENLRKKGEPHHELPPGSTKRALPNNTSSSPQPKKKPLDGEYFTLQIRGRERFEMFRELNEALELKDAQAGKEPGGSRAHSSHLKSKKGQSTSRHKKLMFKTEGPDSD

CC(C)C[C@H](NC(=O)[C@@H]1O[C@H]1C(=O)O)C(=O)NCCCCN=C(N)N
inactive: activation [1] -8.33% | Potency [2] | Potency [3]

C=C1C[C@]23C[C@H]1CC[C@H]2[C@@]12C=C[C@H](O)[C@@](C)(C(=O)O1)[C@H]2[C@@H]3C(=O)O
inactive: activation [1] -28.2% | Potency [2] | Potency [3]

C=C1C(OC(C)=O)C(=O)C2C(C)(C)C(O)CCC2(C)C1CC(OC(C)=O)/C(C)=C/COC(C)=O (stereo not drawn)
inactive: activation [1] -14.5% | Potency [2] | Potency [3]

Nc1ncnc2c([C@@H]3N[C@H](CO)[C@@H](O)[C@H]3O)c[nH]c12
inactive: activation [1] -8.93% | Potency [2] | Potency [3]

CC1CC2(O)OC(=O)C3=C2C(CCC3)[C@@]12C[C@@H](c1ccoc1)OC2=O (stereo partly drawn)
inactive: activation [1] -12.2% | Potency [2] | Potency [3]

CC1(C)CCCC2(C)C(C(=O)O)=CCC12 (stereo not drawn)
inactive: activation [1] -24.4% | Potency [2] | Potency [3]

CC(C)(C)Oc1ccc(OCC2Cc3ccccc3CN2C(=O)c2cccc3ccccc23)cc1 (stereo not drawn)
inactive: activation [1] -10.5% | Potency [2] | Potency [3]

CC(C)(C)c1cc(CN2CCN(CC(O)c3ccc(Cl)cc3)CC2)cc(C(C)(C)C)c1O (stereo not drawn)
inactive: activation [1] -0.477% | Potency [2] | Potency [3]

CC(=O)/C=C/C1(O)C(C)CC(O[C@@H]2O[C@H](CO)[C@@H](O)[C@H](O)[C@H]2O)CC1(C)C (stereo partly drawn)
inactive: activation [1] 2.68% | Potency [2] | Potency [3]

COc1cc(/C=C/C(=O)OC2CC(C)=C(C(=O)O)/C2=C/CO[C@@H]2O[C@H](CO)[C@@H](O)[C@H](O)[C@H]2O)ccc1O (stereo partly drawn)
inactive: activation [1] -8.93% | Potency [2] | Potency [3]

CC1(C)CC[C@]2(C(=O)O[C@@H]3O[C@H](CO)[C@@H](O)[C@H](O)[C@H]3O)CC[C@]3(C)C(=CCC4[C@@]5(C)C[C@@H](O)[C@H](O)[C@@](C)(CO)C5[C@H](O)C[C@]43C)C2[C@@H]1O (stereo partly drawn)
inactive: activation [1] -5.34% | Potency [2] | Potency [3]

Cn1cc(C2=C(c3coc4ccccc34)C(=O)NC2=O)c2cc(Br)ccc21
inactive: activation [1] -23.2% | Potency [2] | Potency [3]

CNC(=O)c1ccccc1Sc1ccc2c(/C=C/c3ccccn3)n[nH]c2c1
inactive: activation [1] -18.6% and -9.82% | Potency [2] | Potency [3]

C=C(C)C1CCC2(C(=O)OC3OC(COC4OC(CO)C(O)C(O)C4O)C(OC4OC(C)C(O)C(O)C4O)C(O)C3O)CCC3(C(=O)O)C(CCC4C5(C)CCC(=O)C(C)(C)C5CCC43C)C12 (stereo not drawn)
inactive: activation [1] -8.4% | Potency [2] | Potency [3]

CC(=O)OC1C(O)/C(C)=C\C2C(OC(=O)c3ccccc3)C(C)CC2(OC(C)=O)C(OC(C)=O)C(C)/C=C/C(C)(C)C1OC(C)=O (stereo not drawn)
inactive: activation [1] -20.5% | Potency [2] | Potency [3]

C[C@@H]1O[C@@H](O[C@H]2[C@@H](OC(=O)[C@]34CCC(C)(C)CC3C3=CCC5[C@@]6(C)C[C@H](O)[C@H](O[C@@H]7O[C@H](C(=O)O)[C@@H](O)[C@H](O)[C@H]7O)[C@@](C)(C(=O)O)C6CC[C@@]5(C)[C@]3(C)CC4)OC[C@H](O)[C@@H]2O)[C@H](O)[C@H](O)[C@H]1O[C@@H]1OC[C@@H](O)[C@H](O)[C@H]1O (stereo partly drawn)
inactive: activation [1] -8.93% | Potency [2] | Potency [3]

Cc1csc(NC(=O)c2ccc(COc3cccc(Cl)c3)o2)n1
inactive: activation [1] -9.67% | Potency [2] | Potency [3]

CN1CCc2cc(Cl)c(O)cc2[C@@H](c2cccc3c2OCC3)C1
inactive: activation [1] -1.67% | Potency [2] | Potency [3]

CC1OC(O[C@H]2CC[C@@]3(C)C(CC[C@]4(C)C3CC=C3C5CC(C)(C)CC[C@]5(C(=O)OC5OC(CO)C(OC6OCC(OC7OCC(O)C(O)C7O)C(O)C6O)C(O)C5O)CC[C@]34C)C2(C)C)C(O)C(O)C1OC1OC(CO)C(O)C(OC2OC(CO)C(O)C(O)C2O)C1O (stereo partly drawn)
inactive: activation [1] 9.16% | activity change, negative = inhibition [2] 8.06% [at 11.2 µM] | activity change, negative = inhibition [3] 8.31% [at 11.2 µM]

CC(=O)O[C@H]1[C@@H](O)[C@H](O[C@H]2[C@@H]3C=CO[C@@H](O[C@H]4O[C@@H](CO)[C@H](O)[C@@H](O)[C@@H]4O)[C@@H]3[C@@]3(CO)O[C@@H]23)O[C@@H](C)[C@@H]1OC(=O)/C=C/c1ccccc1
inactive: activation [1] -17.9% | Potency [2] | Potency [3]

OC[C@@]1(O)CO[C@H](OC[C@H]2O[C@@H](OCCc3ccccc3)[C@H](O)[C@@H](O)[C@@H]2O)[C@@H]1O
inactive: activation [1] -10.7% | Potency [2] | Potency [3]
